Results taken from PubChem BioAssay AID1347156 (National Center for Advancing Translational Sciences (NCATS), 2019).
Records with an inconclusive call do not appear. Entries that show only a call come without a potency. The source made the active and inactive calls. The call rests on the fitted dose curve; in most records, active means well fitted cell-killing curve with a large enough effect; inconclusive means small, poorly fitted or top-dose-only effect; inactive means flat fitted curve, though single readings scatter.

Assay: DAPI mCherry counterscreen qHTS for Zika virus inhibitors; further: nearly all actives have a fitted effect of over 55% in size
Conditions: Vero cells, DAPI nuclear count cytotoxicity, imaging 48-72 h, infected with Zika reporter virus, MOI 1; series mostly up to 32.6 µM
Description: Assay Submitters (PI): Avindra Nath, Ph.D., National Institute of Neurological Disorders and Stroke (NINDS), Bethesda, MD Radhakrishnan Padmanabhan, Ph.D., Georgetown University (GU), Washington D.C. Zika Virus causes congenital defects, including microcephaly and is associated with Guillain-Barre syndrome, eningoencephalitis and myelitis in infected adult. […] Using a target-based approach, we hope to establish a screening paradigm to uncover novel, cell-active NS2B-NS3 protease (Zika Virus) specific inhibitors from NCATS' collection of small molecules using qHTS. […] Four assay panel was created to identify potential Zika Virus inhibitors. Namely, (1) GU unlinked NS2B-NS3 AMC tagged protease qHTS, (2) GU unlinked NS2B-NS3 Rhodamine tagged protease qHTS, (3) NINDS linked NS2B-NS3 AMC tagged protease qHTS, (4) NINDS linked NS2B-NS3 Rhodamine tagged protease qHTS. Active compounds were re-acquired and re-screened to confirm inhibition. Inhibitors were further screened against various confirmatory and counterscreens in dose response format. […] A DAPI (mCherry counterscreen) which determine Vero cell cytotoxicity was used to exclude false positive compounds. […] Early Translation Branch (ETB) National Center for Advancing Translational Sciences (NCATS), Rockville, MD National Institute of Health (NIH), Bethesda, Maryland
384 well ZIKV-mCherry & mCherry DAPI counterscreen: We have developed a new orthogonal imaging assay in 384-well plate format, which uses recombinant virus ZIKV-mCherry in Vero cells. Briefly, 30 microL of Vero cells derived from a green monkey cell line, were dispensed by Multidrop Dispenser into a clear solid bottom black 384 well plate (ultracarrier, Perkin Elmer LifeSciences) at a concentration of 5,000 cells per well. The plate was incubated overnight in a CO2 incubator at 37 degrees C. Compounds were delivered as a 126 nL DMSO solution by Kalypsys pintool transfer. Following compound transfer, 10 microL of ZIKV-mCherry was added at an MOI of 1 and incubated in a CO2 incubator for 48-72 hrs at 37 degrees C. After sufficient incubation of infected cells in test plates, 8 microL of 32% PFA was dispensed into assay plates to fix cells and incubated for 20 min at room temperature. Plates were washed 3 times with PBS using BioTek EL406 microplate washer/dispenser. After washing, 30 microL of PBS with 0.01% TX-100 containing Hoechst dye was dispensed into the each well of the plates for nuclear staining. 384-well plates were imaged on an automated, widefield high content imager (INCell 2200, GE Healthcare) using a 10x/0.45 NA lens and standard DAPI (nuclear stain) and mCherry (cy5) excitation and emission filters. The TIFFs were quantitated using the canned Multi Target Analysis protocol (GE Investigator Workstation software v3.7.2). Briefly, nuclei from the DAPI channel were identified using top hat segmentation and a sensitivity setting of 96 and minimum size area of 35 microm2. A recombinant Zika viral infection was monitored in the Cy5 channel (cells) using a 2 microm collar dilation from the nuclear bitmap. mCherry objects with an average nuclear RFU intensity above 450 (3 stdev above mean negative control wells) were considered "mcherry positive" and data was analyzed by percent infection rate.
Potency means the concentration at half of the fitted maximal effect.

SMILES | Potency
N#C/C(=C\c1ccc(-c2ccc(Cl)c(C(=O)O)c2)o1)c1nc2ccccc2[nH]1 | inactive
COc1ccc(NS(=O)(=O)c2ccc3c(c2)[C@H]2C=CC[C@H]2[C@@H](c2ccc(C(=O)O)cc2)N3)cc1 | inactive
Cc1nn2c(=O)cc(COC(=O)c3ccc(NC(=O)c4ccc(C(C)(C)C)cc4)cc3)nc2s1 | 28.2 µM (active)
O=C(Nc1ccc(Oc2ccc(Cl)cc2)c(Cl)c1)c1cc(I)cc(I)c1O | 10 µM (active)
Cc1nc(N=Nc2cc(S(=O)(=O)O)c3cc([N+](=O)[O-])cc(S(=O)(=O)O)c3c2)c(COP(=O)(O)O)c(C=O)c1O | inactive
COc1cccc(-n2nc(C(=O)O)cc2-c2ccc(C3CCCCC3)c(Cl)c2)c1 | 35.5 µM (active)
CC(C)C1=CCC(C)(O)C(OC2OC(CO)C(O)C(O)C2O)C1 (stereo not given) | inactive
O=c1c(O)c(-c2ccc(O)c(O)c2)oc2cc(O)ccc12 | inactive
O=C(O)C1(Cc2cccc(Nc3nccs3)n2)CCC(Oc2cccc(Cl)c2F)CC1 (stereo not given) | 17.8 µM (active)
C/C=C/C=C/C=C/C(=O)O[C@@H]1[C@@H](OC)C2=C(C(=O)N(C(CCC(=O)O)C(=O)O)C2)[C@@]2(C)CCCC(C)(C)[C@H]12 (stereo not given in full) | inactive
Oc1c(Cl)cc(Cl)cc1Sc1cc(Cl)cc(Cl)c1O | inactive
O=S(=O)(O)c1cc(O)c2c(N=Nc3ccc(Nc4ccccc4)c4c(S(=O)(=O)O)cccc34)cc(S(=O)(=O)O)cc2c1 | inactive
Cc1ccc(C(=O)Nc2ccc(S(=O)(=O)O)c3cc(S(=O)(=O)O)cc(S(=O)(=O)O)c23)cc1NC(=O)c1cccc(NC(=O)Nc2cccc(C(=O)Nc3cc(C(=O)Nc4ccc(S(=O)(=O)O)c5cc(S(=O)(=O)O)cc(S(=O)(=O)O)c45)ccc3C)c2)c1 | inactive
O=C(O)COc1ccccc1C1Nc2ccccc2-c2nnc(SCc3ccc(Cl)cc3)nc2O1 (stereo not given) | inactive
CC[C@H](C)[C@H]1O[C@]2(CC[C@@H]1C)C[C@@H]1C[C@@H](C/C=C(\C)[C@@H](O[C@H]3C[C@H](OC)[C@@H](O[C@H]4C[C@H](OC)[C@@H](O)[C@H](C)O4)[C@H](C)O3)[C@@H](C)/C=C/C=C3\CO[C@@H]4[C@H](O)C(C)=C[C@@H](C(=O)O1)[C@]34O)O2 | 8.91 µM (active)
CCC(C)CCCCC(=O)NC(CCNCS(=O)(=O)O)C(=O)NC(C(=O)NC(CCNCS(=O)(=O)O)C(=O)NC1CCNC(=O)C(C(C)O)NC(=O)C(CCNCS(=O)(=O)O)NC(=O)C(CCNCS(=O)(=O)O)NC(=O)C(CC(C)C)NC(=O)C(CC(C)C)NC(=O)C(CCNCS(=O)(=O)O)NC1=O)C(C)O (stereo not given) | inactive
Cc1ccccc1NC(=O)Nc1ccc(CN2C(=O)N([C@@H](CC(C)C)C(=O)N[C@@H](CC(=O)O)c3ccccc3)C(=O)C2(C)C)cc1 | 7.08 µM (active)
CCCCCCCC/C=C\CCCCCCCC(=O)NCCc1ccc(O)c(O)c1 | 8.91 µM (active)
CCCCCCCOc1cc2c(cc1/C(C)=C/c1ccc(C(=O)O)cc1)C(C)(C)CCS2(=O)=O | 15.8 µM (active)
O=C(Nc1cccc(C(=O)OCc2cc(=O)n3nc(C4CC4)sc3n2)c1)c1cccc(Cl)c1 | inactive

SMILES | Potency
CCOc1ccc(-c2ccc(Cn3c(CC(C)(C)C(=O)O)c(SC(C)(C)C)c4cc(OCc5ccc(C)cn5)ccc43)cc2)cn1 | 17.8 µM (active)
O=C(Nc1cccc(C(=O)OCc2cc(=O)n3nc(C4CC4)sc3n2)c1)c1ccc(F)cc1 | inactive
Cc1ccc(NC(=O)c2ccc3c(O)c(S(=O)(=O)c4ccc(Cl)cc4)c(=O)[nH]c3c2)cc1 | inactive
O=C(O)c1c(Br)c(Br)c(Br)c(Br)c1C1c2ccc(O)cc2Oc2cc(O)ccc21 | 20 µM (active)
Cc1cc(-c2ccc(N=Nc3c(S(=O)(=O)O)cc4cc(S(=O)(=O)O)cc(N)c4c3O)c(C)c2)ccc1N=Nc1c(S(=O)(=O)O)cc2cc(S(=O)(=O)O)cc(N)c2c1O | inactive
O=S(=O)(Nc1cc(Cl)c(Oc2cnc3ccccc3c2)c(Cl)c1)c1ccc(Cl)cc1Cl | 12.6 µM (active)
CC(C)=CCOc1ccc(/C=C/C(=O)c2ccc(OCC=C(C)C)cc2OCC(=O)O)cc1 | 25.1 µM (active)
O=C(O)COc1ccc(-c2nccc3c2C(=O)N(Cc2cccc(C(F)(F)F)c2)CC(COc2ccc4cnccc4c2)O3)cc1 (stereo not given) | inactive
O=C(Nc1cccc2c(=O)cc(-c3nn[nH]n3)oc12)c1ccc(OCCCCc2ccccc2)cc1 | 35.5 µM (active)
C[C@@H](NC(=O)c1ccc(Cl)cc1)c1c(-c2ccc(F)cc2)noc1C(=O)O | inactive
CC1(C)CCC(C)(C)c2cc3c(cc21)Sc1ccccc1N=C3c1ccc(C(=O)O)cc1 | 8.91 µM (active)
O=C(O)c1cc(O)c2cccc(O)c2c1O[C@@H]1O[C@H](CO)[C@@H](O)[C@H](O)[C@H]1O | inactive
O=C(O)c1cc(-c2ccc(C(F)(F)F)cc2)nc2n[nH]c(-c3ccccc3)c12 | inactive
Cc1cc(C)cc(C(=O)N(C)[C@H](Cc2ccc(-c3ccccc3)cc2)C(=O)N[C@@H](Cc2c[nH]c3ccccc23)C(=O)O)c1 | 8.91 µM (active)
COc1cccc(C(=O)Nc2ccc(C(=O)OCc3cc(=O)n4nc(C5CC5)sc4n3)cc2)c1 | 5.62 µM (active)
O=C(O)c1ccc(S(=O)(=O)N(Cc2ccc(OC(F)(F)F)cc2)c2ncc(C(F)(F)F)cc2Cl)cc1 | 25.1 µM (active)
Nc1ncnc2c([C@@H]3N[C@H](CO)[C@@H](O)[C@H]3O)c[nH]c12 | inactive
CCC(=O)O[C@H]1[C@H](O[C@@H]2[C@@H](C)[C@H](O[C@H]3C[C@@](C)(OC)[C@@H](O)[C@H](C)O3)[C@@H](C)C(=O)O[C@H](CC)[C@@](C)(O)[C@H](O)[C@@H](C)C(=O)[C@H](C)C[C@@]2(C)O)O[C@H](C)C[C@@H]1N(C)C | 35.5 µM (active)
COc1c2occc2cc2ccc(=O)oc12 | inactive
CC(C)(C)c1ccc(S(=O)(=O)Nc2ccc(O)c(Sc3nc4ccccc4s3)c2)cc1 | 14.1 µM (active)
